Experimental findings from PubChem BioAssay (NCATS) are described below.

Results filed as inconclusive are left out. Active and inactive are the calls of the source. Unless noted, calls come from the whole dose curve; as a rule, active = well fitted curve in the direction sought with a large enough effect; inconclusive = small, poorly fitted or top-dose-only effect, or another doubt; inactive = no such curve, though single readings can be large; an effect the other way counts as inactive or inconclusive.

Assay [1] has as its target Catechol O-methyltransferase (Homo sapiens) (UniProt P21964). Briefly: Confirmatory Screen for Target Class Profiling of Small Molecule Inhibitors of Methyltransferases (AID 1745852; calls by dose curve; for activity change, negative = inhibition: % is set by controls: 0 for no effect and ±100 for the full control effect). The settings on record: MTase-Glo luminescence, SAH detection, recombinant enzyme; measured here: COMT max response; stronger effect = lower value.
Assay [2] deals with Guanidinoacetate N-methyltransferase (Homo sapiens) (UniProt Q14353). Described as above. To be noted: MTase-Glo luminescence, SAH detection, recombinant enzyme; activity change, negative = inhibition: at 57.3 µM (top of the series).
Assay [3] addresses Nicotinamide N-methyltransferase (Homo sapiens) (UniProt P40261). The description is as above. To be noted: MTase-Glo luminescence, SAH detection, recombinant enzyme; measured here: NNMT max response; stronger effect = lower value.
Assay [4] deals with Phenylethanolamine N-methyltransferase (Homo sapiens) (UniProt P11086). Described as above. The settings on record: MTase-Glo luminescence, SAH detection, recombinant enzyme; measured here: PNMT max response; stronger effect = lower value.
Sequence of Phenylethanolamine N-methyltransferase (Homo sapiens) (P11086 whole entry, looked up): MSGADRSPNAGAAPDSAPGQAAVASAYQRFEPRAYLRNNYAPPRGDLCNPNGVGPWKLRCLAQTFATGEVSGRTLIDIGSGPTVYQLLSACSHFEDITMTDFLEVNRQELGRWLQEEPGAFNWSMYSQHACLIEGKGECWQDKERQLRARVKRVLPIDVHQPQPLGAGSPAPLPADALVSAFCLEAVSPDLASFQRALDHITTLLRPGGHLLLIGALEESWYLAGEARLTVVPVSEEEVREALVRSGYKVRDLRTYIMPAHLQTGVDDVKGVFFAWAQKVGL
The target of assay [5] is Nuclear receptor subfamily 1 group I member 3 (Homo sapiens) (UniProt Q14994). The assay is described as follows: Primary qHTS for antagonist of constitutive androstane receptor (CAR) against the NCATS DSHEA and TCM libraries (AID 1794836).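 Note: HepG2 cells stably expressing hCAR with CYP2B6 luciferase reporter stimulated by CITCO.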 To be noted: CAR reporter cell assay, antagonist mode, luciferase; series mostly up to 40 µM. In short, it runs like this: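 HepG2-CYP2B6-hCAR cells, attached 5 h, given compounds plus CITCO agonist […], incubated 24 h at 37 C. Luciferase luminescence read, multiplexed with CellTiter-Fluor viability (Ex/Em 405/540 nm).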
Sequence of Nuclear receptor subfamily 1 group I member 3 (Homo sapiens) (Q14994 whole entry, looked up): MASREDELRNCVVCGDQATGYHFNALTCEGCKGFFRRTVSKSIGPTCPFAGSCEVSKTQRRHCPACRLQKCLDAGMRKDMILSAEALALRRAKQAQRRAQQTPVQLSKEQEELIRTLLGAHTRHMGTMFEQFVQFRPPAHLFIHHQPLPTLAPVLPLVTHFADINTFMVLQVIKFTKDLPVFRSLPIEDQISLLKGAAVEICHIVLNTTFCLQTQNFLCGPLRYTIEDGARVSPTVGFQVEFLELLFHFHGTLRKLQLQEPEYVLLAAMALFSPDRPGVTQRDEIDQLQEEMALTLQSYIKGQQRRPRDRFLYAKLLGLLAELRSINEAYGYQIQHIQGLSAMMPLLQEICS
In general terms: Quantitative high-throughput screening tests each substance at several concentrations.

The nature of assay [6]: Viability counterscreen for antagonist of constitutive androstane receptor (CAR) against the NCATS DSHEA and TCM libraries (AID 1794837).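 Note: compound exposure lasted 24 h before viability reading; 0% is about no effect.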 The settings on record: CAR reporter cell line viability counterscreen, qHTS; series mostly up to 40 µM. In short, it runs like this:
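HepG2-CYP2B6-hCAR cells, 2,500/well, were exposed 24 hr at 37C to substances together with 48 uM CITCO (final). Viability was read as CellTiter-Fluor fluorescence (Ex/Em 405/540 nm) after 1 hr.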

Assay [7] can be described thus: Viability counterscreen for agonist of constitutive androstane receptor (CAR) against the NCATS DSHEA and TCM libraries (AID 1794838). Note: 0% is about no effect. The settings on record: HepG2 cell viability counterscreen, CAR agonist assay; series mostly up to 40 µM. The method, boiled down: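 HepG2-CYP2B6-hCAR cells (2,500/well) treated 24 h at 37C with compounds plus 0.75 uM PK11195; viability read by CellTiter-Fluor fluorescence, Ex/Em 405/540 nm.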

The target in assay [8] is Nuclear receptor subfamily 1 group I member 3 (Homo sapiens) (UniProt Q14994). The assay is described as follows: Primary qHTS for agonist of constitutive androstane receptor (CAR) against the NCATS DSHEA and TCM libraries (AID 1794839). Note: potency is the fitted concentration of half-maximal effect. The settings on record: CAR agonist reporter cells, qHTS luminescence. The method, boiled down:
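HepG2-CYP2B6-hCAR cells, 2,500/well, attached 5 h, then dosed with 0.75 µM PK11195 (final) for 24 h at 37 °C. Luciferase luminescence read (ONE-Glo); CellTiter-Fluor viability (Ex/Em 405/540 nm) in same wells; CITCO positive control.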

A short description of assay [9]: HepG2 viability counterscreen (readout 2: ATP content) against the NCATS DSHEA and TCM libraries (AID 1794840). Note: 0% is about no effect. The settings on record: ATP content luminescence; series mostly up to 27.3 µM. In short, it runs like this: (§1)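 HepG2 cells, 1,000/well, attached ~4 h, then exposed ~24 h at 37C to substances. Protease activity read by fluorescence of 25 uM GF-AFC (Ex/Em 380/510 nm) after 30 min; ATP then by CellTiter-Glo luminescence.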
Background: Counterscreens check selectivity or assay interference.

Assay [10] in a line: HepG2 viability counterscreen (readout 1: protease activity) against the NCATS DSHEA and TCM libraries (AID 1794841).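 Note: cells exposed to compounds for about 24 h before the protease read; 0% is about no effect.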 To be noted: qHTS concentration series; series mostly up to 27.3 µM. The method, boiled down: as §1
Assay [11] deals with Metallo-beta-lactamase type 2 (Klebsiella pneumoniae) (UniProt C7C422). Briefly: qHTS to identify inhibitors of the New Delhi Metallo-beta-lactamase (NDM): assay validation screen against the NCATS LOPAC Collection (AID 1794843).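 Note: nitrocefin turnover by NDM-1 measured as 485 nm absorbance at plateau; % is set by controls: 0 for no effect and ±100 for the full control effect.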 To be noted: NDM-1 enzyme, nitrocefin hydrolysis, absorbance 485 nm; series mostly up to 38.4 µM. In short, it runs like this:
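Nitrocefin hydrolysis (50 uM substrate stock) by NDM-1, 2 nM final, was followed by 485 nm absorbance after compound preincubation; buffer was 50 mM HEPES pH 7.0, 1 uM ZnSO4, 0.01% Tween20.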

The target in assay [12] is Glutathione peroxidase 1 (Homo sapiens) (UniProt P07203). The assay is described as follows: Primary qHTS Assay for Inhibitors of Recombinant Selenoprotein Glutathione Peroxidase 1 (GPX1) (AID 1845191). Note: nearly all actives have a fitted effect of over 65% in size. The settings on record: recombinant GPX1, GR-coupled NADPH fluorescence, 15 min; series mostly up to 48.8 µM. The method, boiled down: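 GR-coupled assay: compounds preincubated 30 min at room temperature with GPX1, then reaction started with CHP; final 10 nM GPX1, 1 mM GSH, 0.5 mM CHP, 0.5 mM NADPH, 100 nM GR, 0.01% BSA, pH 7.5 Tris buffer. NADPH fluorescence (340/450 nm) read at 0 and 15 min.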
Sequence of Glutathione peroxidase 1 (Homo sapiens) (P07203 whole entry, looked up): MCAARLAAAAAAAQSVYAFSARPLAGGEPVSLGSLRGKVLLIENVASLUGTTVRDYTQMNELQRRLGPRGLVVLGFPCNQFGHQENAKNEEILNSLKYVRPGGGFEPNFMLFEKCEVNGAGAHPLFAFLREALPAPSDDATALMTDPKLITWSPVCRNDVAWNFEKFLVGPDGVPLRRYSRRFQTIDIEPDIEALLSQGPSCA

For assay [13], the target named is Phospholipid hydroperoxide glutathione peroxidase GPX4 (Homo sapiens) (UniProt P36969). The assay is described as follows: Primary qHTS Assay for Inhibitors of Recombinant Selenoprotein Glutathione Peroxidase 4 (GPX4) (AID 1845192). For activity change, negative = inhibition: % is set by controls: 0 for no effect and ±100 for the full control effect. Note: nearly all actives have a fitted effect of over 65% in size. To be noted: recombinant GPX4, GR-coupled NADPH fluorescence, 15 min; series mostly up to 50 µM. In short, it runs like this: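 GR-coupled assay: recombinant GPX4 preincubated 30 min with compound at room temperature; final 200 nM GPX4, 1 mM GSH, 0.5 mM cumene hydroperoxide, 0.5 mM NADPH, 100 nM GR, 0.01% BSA, pH 7.5 Tris. NADPH fluorescence (340/450 nm) read at 0 and 15 min.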
Sequence of Phospholipid hydroperoxide glutathione peroxidase GPX4 (Homo sapiens) (P36969 whole entry, looked up): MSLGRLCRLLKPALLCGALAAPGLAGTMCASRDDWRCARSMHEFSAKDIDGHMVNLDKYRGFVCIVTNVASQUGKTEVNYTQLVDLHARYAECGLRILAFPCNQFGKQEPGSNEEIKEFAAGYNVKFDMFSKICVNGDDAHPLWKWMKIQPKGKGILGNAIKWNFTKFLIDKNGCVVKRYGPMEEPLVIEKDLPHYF

Assay [14] in a line: NCATS anti-infectives library activity on HEK293 viability as a counter-qHTS vs the C. elegans viability qHTS (AID 1745854).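 Note: HEK293 cells exposed to compounds for 24 hr before the viability read; % is set by controls: 0 for no effect and ±100 for the full control effect.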 To be noted: HEK293 viability counter-screen; series mostly up to 41.8 µM. The method, boiled down: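 HEK293 cells (1,500/well) exposed 24 hr at 37C to 1:5 titrations, up to 41.7 uM final; counter-screen to a C. elegans viability qHTS. Viability by CellTiter-Glo luminescence after 10 min at room temperature; digitonin as control.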

A short description of assay [15]: NCATS anti-infectives library activity on the primary C. elegans qHTS viability assay (AID 1745855; calls by dose curve; note: potency is the fitted concentration of half-maximal effect). The settings on record: C. elegans worm area imaging, day 7. In short, it runs like this: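 Viability read-out is GFP fluorescence of PE254-GFP-FLuc C. elegans, measured by laser cytometry (488 nm) at day 0, 3 and 7. Ten L1 worms per well were incubated 7 days at 21 °C with compounds and bacterial capsules in S medium.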

Assay [16] addresses Rap guanine nucleotide exchange factor 3 (Homo sapiens) (UniProt O95398). The assay is described as follows: Counterscreen qHTS for antagonist of cAMP-regulated guanine nucleotide exchange factor 3 (EPAC1) (AID 1645888).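 Note: fluorescence loss as bound BODIPY-GDP is released from Rap1B; % of control where 0% means no effect.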 The settings on record: Rap1B-BODIPY-GDP nucleotide exchange, fluorescence; series mostly up to 30.8 µM. In short, it runs like this:
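Rap1B–BODIPY-GDP (250 nM) with 50 uM GDP; compounds pin-transferred to 9.74 nM–152 uM final (activator) or from 7.32 nM upwards (inhibitor). Fluorescence Ex/Em 480/540 nm read at 5 and 30 min, then after adding cAMP or buffer, at room temperature.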

Sequence of Nicotinamide N-methyltransferase (Homo sapiens) (P40261 whole entry, looked up): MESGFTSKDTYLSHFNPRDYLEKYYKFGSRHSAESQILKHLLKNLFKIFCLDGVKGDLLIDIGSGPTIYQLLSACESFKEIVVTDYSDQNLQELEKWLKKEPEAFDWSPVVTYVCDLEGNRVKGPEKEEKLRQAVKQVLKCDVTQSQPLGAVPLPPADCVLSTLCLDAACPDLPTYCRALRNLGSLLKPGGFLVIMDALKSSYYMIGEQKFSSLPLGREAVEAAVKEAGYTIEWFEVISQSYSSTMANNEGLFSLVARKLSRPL
Sequence of Catechol O-methyltransferase (Homo sapiens) (P21964 whole entry, looked up): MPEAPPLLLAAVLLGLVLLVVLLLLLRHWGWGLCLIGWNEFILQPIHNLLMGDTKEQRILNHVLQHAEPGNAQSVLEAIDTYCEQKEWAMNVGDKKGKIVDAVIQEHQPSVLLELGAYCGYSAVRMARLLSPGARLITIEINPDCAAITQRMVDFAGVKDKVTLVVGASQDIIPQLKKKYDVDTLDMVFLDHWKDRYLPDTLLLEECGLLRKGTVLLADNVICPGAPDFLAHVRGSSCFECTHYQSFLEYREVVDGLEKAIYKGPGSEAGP
Sequence of Metallo-beta-lactamase type 2 (Klebsiella pneumoniae) (C7C422 whole entry, looked up): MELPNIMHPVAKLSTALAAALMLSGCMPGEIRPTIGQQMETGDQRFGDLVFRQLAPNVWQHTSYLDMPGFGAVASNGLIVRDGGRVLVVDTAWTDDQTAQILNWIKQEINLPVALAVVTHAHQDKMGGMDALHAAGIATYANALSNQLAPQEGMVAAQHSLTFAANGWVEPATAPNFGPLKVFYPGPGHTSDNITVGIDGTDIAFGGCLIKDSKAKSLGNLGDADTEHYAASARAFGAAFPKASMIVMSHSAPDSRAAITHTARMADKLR
Sequence of Rap guanine nucleotide exchange factor 3 (Homo sapiens) (O95398 whole entry, looked up): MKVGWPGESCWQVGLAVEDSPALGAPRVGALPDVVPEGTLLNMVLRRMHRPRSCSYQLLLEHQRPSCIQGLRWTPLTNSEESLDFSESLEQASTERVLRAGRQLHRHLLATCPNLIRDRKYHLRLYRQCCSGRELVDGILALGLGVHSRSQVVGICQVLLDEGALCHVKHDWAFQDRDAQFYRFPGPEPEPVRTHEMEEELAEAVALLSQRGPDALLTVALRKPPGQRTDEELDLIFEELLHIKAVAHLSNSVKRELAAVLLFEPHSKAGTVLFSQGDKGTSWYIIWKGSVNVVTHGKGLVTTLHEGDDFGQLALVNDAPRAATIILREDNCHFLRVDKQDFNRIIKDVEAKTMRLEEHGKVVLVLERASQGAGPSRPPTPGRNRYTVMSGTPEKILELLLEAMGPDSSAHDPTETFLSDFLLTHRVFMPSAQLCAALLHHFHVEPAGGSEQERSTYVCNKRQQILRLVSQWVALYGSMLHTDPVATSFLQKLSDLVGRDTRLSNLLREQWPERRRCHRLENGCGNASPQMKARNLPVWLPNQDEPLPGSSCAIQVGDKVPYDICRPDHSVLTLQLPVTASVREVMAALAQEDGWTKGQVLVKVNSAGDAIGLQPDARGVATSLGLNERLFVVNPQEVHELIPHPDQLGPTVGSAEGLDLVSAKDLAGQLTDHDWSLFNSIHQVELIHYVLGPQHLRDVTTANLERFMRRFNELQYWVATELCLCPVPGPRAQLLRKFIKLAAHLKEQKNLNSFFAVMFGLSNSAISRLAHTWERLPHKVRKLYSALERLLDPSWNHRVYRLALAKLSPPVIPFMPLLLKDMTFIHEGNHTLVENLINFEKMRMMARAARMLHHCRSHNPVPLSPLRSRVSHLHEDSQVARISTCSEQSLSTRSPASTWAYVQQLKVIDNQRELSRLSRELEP

On to `CC(C)=CCOc1c2occc2cc2ccc(=O)oc12`, for which the activity in assay [1] is -8.52%; in [3] it was -26.3%; in [4], -3.85%. Also, the activity change, negative = inhibition in assay [2] was -1.68%. The outcome in assay [5], in assay [6], in [7], in [9], in [10] and in [11] was “inactive” each time. Besides, in [8], the Potency was 14.1 µM (active). The Potency result in [12] and in assay [13] was “inactive” each time.

For the compound `CCCN1CCC[C@@H]2Cc3nc(N)ncc3C[C@H]21`, in assay [11], the outcome was “inactive”. For the same compound, the Potency result in assay [12] and in assay [13] was “inactive” throughout.

For `NCC(CC(=O)O)c1ccc(Cl)cc1` (stereo not drawn), the outcome in assay [14] and in [11] was “inactive” in each case. The Potency entry in assay [12] and in assay [13] was “inactive” each time.

Consider `CC[C@@H](CO)NC(=O)[C@@H]1C=C2c3cccc4c3c(cn4C)C[C@H]2N(C)C1`, for which the activity in assay [1] is 1.79%; in assay [3], -2.9%; in assay [4], -4.59%. Besides, in assay [2], the activity change, negative = inhibition is -1.19%. The outcome in assay [11] was “inactive”. The Potency entry in assay [12] and in assay [13] was “inactive” in each case.

Turning to `c1ccc2c(c1)OCC(C1=NCCN1)O2` (stereo not drawn), the outcome in assay [11] is “inactive”. Besides, the Potency result in assay [12] and in assay [13] was “inactive” throughout.

Turning to `Cc1sc2c(c1C)C(c1ccc(Cl)cc1)=N[C@@H](CC(=O)OC(C)(C)C)c1nnc(C)n1-2`, the outcome in [14] was “inactive”. Also, in [15], the Potency was 4.09 µM (active). Besides, the Potency entry in assay [12] and in assay [13] was “inactive” each time.

For the compound `Cc1ccc(S(=O)(=O)N[C@@H](CCCCN)C(=O)CCl)cc1`, the outcome in [11] was “inactive”. The Potency entry in assay [12] and in assay [13] was “inactive” each time.

Regarding `CC(=O)[C@H]1CC[C@H]2[C@@H]3CC[C@H]4C[C@](C)(O)CC[C@]4(C)[C@H]3CC[C@]12C`, the outcome in assay [11] was “inactive”. In addition, the Potency result in [12] and in [13] was “inactive” in each case.

Consider `NN=C(N)N`, for which the outcome in assay [11] was “inactive”. Further, the Potency result in [12] and in assay [13] was “inactive” throughout.

`CC(=O)[C@H]1CC[C@H]2[C@@H]3CC[C@H]4C[C@H](O)CC[C@]4(C)[C@H]3C(=O)C[C@]12C`: the outcome in assay [11] was “inactive”. Further, the Potency result in [12] and in assay [13] was “inactive” throughout.

In the case of `O=c1c(O)c(-c2ccc(O)c(O)c2)oc2cc(O)cc(O)c12`, the outcome in assay [5] is “inactive”.

As for `Clc1ccc(COC(Cn2ccnc2)c2ccc(Cl)cc2Cl)cc1` (stereo not drawn), the outcome in assay [16] is “inactive”. For the same compound, the Potency entry in [12] and in assay [13] was “inactive” in each case.

With `CN1C[C@H](CNC(=O)OCc2ccccc2)C[C@@H]2c3cccc4c3c(cn4C)C[C@H]21`, the activity in assay [1] was -5.5%; in assay [3] it was -16.1%; in assay [4], -5.43%. Moreover, the activity change, negative = inhibition in [2] came out at 5.68%. Moreover, the outcome in assay [11] is “inactive”. The Potency entry in assay [12] and in assay [13] was “inactive” throughout.

`CC(CCc1ccccc1)NC(C)C(O)c1ccc(O)cc1` (stereo not drawn): the outcome in assay [11] is “inactive”. Moreover, the Potency result in assay [12] and in [13] was “inactive” in each case.

Regarding `Cn1c(CCCC(=O)O)nc2cc(N(CCCl)CCCl)ccc21`, the outcome in [11] was “inactive”. The Potency entry in assay [12] and in assay [13] was “inactive” in each case.
